Consider 39 compounds from ChEMBL document CHEMBL3988442, “University of Dundee, Small-Polar-MMV Screening Library” (2021).

The assay deals with T1, Aspartate--tRNA(Asp/Asn) ligase (Mycobacterium tuberculosis (strain ATCC 25618 / H37Rv)) (UniProt P9WFW3).
T1 sequence (whole entry): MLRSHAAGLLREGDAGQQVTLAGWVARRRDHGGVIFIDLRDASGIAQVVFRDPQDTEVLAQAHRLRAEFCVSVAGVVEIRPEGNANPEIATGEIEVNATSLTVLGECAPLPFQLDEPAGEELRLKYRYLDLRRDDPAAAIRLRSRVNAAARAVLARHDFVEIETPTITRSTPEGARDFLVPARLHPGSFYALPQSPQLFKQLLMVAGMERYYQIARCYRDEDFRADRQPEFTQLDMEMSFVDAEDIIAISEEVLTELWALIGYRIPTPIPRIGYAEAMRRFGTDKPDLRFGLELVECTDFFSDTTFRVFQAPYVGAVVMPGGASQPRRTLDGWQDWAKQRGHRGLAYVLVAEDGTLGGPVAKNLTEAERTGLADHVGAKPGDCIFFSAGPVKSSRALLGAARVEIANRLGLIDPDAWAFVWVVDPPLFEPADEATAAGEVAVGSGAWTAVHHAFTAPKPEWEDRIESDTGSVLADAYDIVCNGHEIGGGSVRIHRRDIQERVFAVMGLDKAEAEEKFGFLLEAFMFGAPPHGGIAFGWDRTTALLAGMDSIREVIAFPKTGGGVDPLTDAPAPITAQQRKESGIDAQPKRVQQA
Put plainly: Assay for Asp RNA synthetase-1 from Mycobacterium tuberculosis. The format is functional. Also on record: scale not given: in the data most compounds retested in dose-response had high values. Conditions: 30 µM.
`Cc1ccccc1-c1cc(NC(=O)CC(C)C)n(CCO)n1`: the Percent Effect was -0.569%.

For `CC(=O)c1cc(CC(=O)NCc2ccc(CN(C)C)cc2)cs1`, the Percent Effect is 1.66%.

For the compound `COc1ccc(C(=O)N2Cc3c(Cn4ccnc4)nn(C)c3C2)cc1`, the Percent Effect was -10.7%.

Regarding `Cc1ncc(CN2Cc3ccccc3O[C@]3(CC[C@H](CO)CC3)C2)cn1`, the Percent Effect turned out to be 0.551%.

For the compound `Cc1csc(N2CCN(Cc3ccccn3)CC2C)n1` (centres undefined), the Percent Effect amounted to 6.41%.

As to `Cc1cc(C)n(CC2CCCN2C(=O)CCCNc2ncccn2)n1` (centres undefined), the Percent Effect is -2.92%.

As for `Cn1cccc1C(=O)N1CCn2cc(CNC(=O)CC3CC3)nc2C1`, the Percent Effect was -0.0735%.

Turning to `COc1cc(CNC2CCc3nc(C(C)C)nn3C2)cc2c1OCO2` (centres undefined), the Percent Effect stood at 1.32%.

As for `Cc1nn(C)c2c(N3CCN(C(=O)NC4CCCCC4)CC3)ncnc12`, the Percent Effect is -5.2%.

As to `Cn1cnnc1C1CCCN(C(=O)c2n[nH]c3ccccc23)C1` (centres undefined), the Percent Effect was -3.14%.

In the case of `Cc1cc(CN2CCc3nn(C)c(=O)cc3C2)on1`, the Percent Effect amounted to 46.2%.

Regarding `Cc1nc(CN2CCCC(N(C)Cc3nnsc3Cl)C2)no1` (centres undefined), the Percent Effect is -2.25%.

On to `O=C(c1ccco1)N1CCOCC2(C1)CN(c1ccccc1)C(=O)CO2` (centres undefined), for which the Percent Effect came out at 8.44%.

`Cc1nc(Nc2ncccn2)cc(C2CCCN2C2CCOCC2)n1` (centres undefined): the Percent Effect worked out at 2.13%.

`Cn1ccc(C(=O)NCc2cccc(CN3CCCC3)c2)cc1=O`: the Percent Effect was 1.53%.

Regarding `Cn1ccnc1CN1CCCCC1Cn1cccn1` (centres undefined), the Percent Effect came to 2.66%.

With `Cc1ncsc1CCC(=O)N1CCCC[C@H](N(C)C)C1`, the Percent Effect is -3.74%.

Regarding `Cc1ccoc1-c1nnc(CNCC2CCCN2c2cccnn2)o1` (centres undefined), the Percent Effect is -2.62%.

Regarding `Cn1cccc1CN1CCC2(CCCN(C(=O)c3cnccn3)C2)C1` (centres undefined), the Percent Effect came to 11.1%.

For `Cc1ncsc1CN1C[C@@H](OCC2CC2)[C@H]2OCCC[C@H]21`, the Percent Effect is -6.67%.

`COc1ccc(C)cc1CNCc1ccc(-n2nc(C)cc2C)nc1`: the Percent Effect was -2.68%.

Consider `Cc1nc(CN2CCCC2c2c(C)nn(C)c2Cl)no1` (centres undefined), for which the Percent Effect is -3.26%.

Turning to `COCCN1CCN(Cc2cccc(C(N)=O)c2)CC1C` (centres undefined), the Percent Effect is -1.6%.

Consider `N#Cc1ncn(CCC(=O)Nc2c(Cl)cccc2Cl)n1`, for which the Percent Effect stood at 6.68%.

With `O=C(Nc1ccccc1)c1nn(C2CCS(=O)(=O)C2)c2c1CCCC2` (centres undefined), the Percent Effect is 0.629%.

For the compound `Cc1nc(CNC(=O)NCC(O)c2cccc(Cl)c2)cs1` (centres undefined), the Percent Effect is 1.01%.

Turning to `CC(C)CC(=O)N1CC[C@@H]2[C@H](CC1)N(S(C)(=O)=O)CCS2(=O)=O`, the Percent Effect was -2.04%.

Take `COc1ccc(-c2noc(CN3CCc4cncnc4C3)n2)cc1`: the Percent Effect was -0.389%.

For the compound `COc1ccc(CNC(=O)NC2CCC(O)CC2)c(C(F)(F)F)c1` (centres undefined), the Percent Effect is 2.84%.

Consider `O=C(Nc1cccnc1)[C@H]1C[C@@H]2CCN(c3nncs3)C[C@H]2O1`, for which the Percent Effect was -3.84%.

For `COc1ccccc1OCCC(=O)N1CCCC1Cn1cc(C)cn1` (centres undefined), the Percent Effect was -0.922%.

On to `C1CC(NCc2nc(C3CC3)no2)CN(Cc2noc(C3CC3)n2)C1` (centres undefined), for which the Percent Effect is -2.94%.

`Cc1nc(C)n(CC2CCCCN2CCCS(=O)(=O)N(C)C)n1` (centres undefined): the Percent Effect was determined as 1.48%.

`OC[C@H]1CC[C@]2(CC1)CN(Cc1ccccn1)Cc1ccccc1O2`: the Percent Effect turned out to be 0.104%.

As for `CSCCNC(=O)c1ccc(OC2CCN(CC(C)(C)C)CC2)c(Cl)c1`, the Percent Effect was 1.62%.

For the compound `Cc1nsc(C(=O)N2CCc3ccccc3C2)n1`, the Percent Effect was -2.11%.

Take `CC(C)Nc1ncnc2c1CCN(C(=O)Cc1ccccn1)CC2`: the Percent Effect came out at 3.17%.

For `O=S(=O)(N1CCCCC1)N1CCc2nc(C3CCNCC3)ncc2C1`, the Percent Effect is -1.74%.

In the case of `CCC1CN(CCNC(C)=O)CCN1CCOC` (centres undefined), the Percent Effect was determined as 15%.
